TDP1 block: blocks human tyrosyl-DNA phosphodiesterase 1; hit rate 0.28% among 350,000; Q9NUW8; recombinant TDP1, AlphaScreen DNA substrate cleavage; Potency, µM (titrated, usually from 130 µM), for the others: top-dose activity change, negative = inhibition, actives largely listed as inhibitors; note: potency is the fitted concentration of half-maximal effect; nearly all actives have a fitted effect of over 40% in size
Target sequence (Q9NUW8 whole entry, looked up): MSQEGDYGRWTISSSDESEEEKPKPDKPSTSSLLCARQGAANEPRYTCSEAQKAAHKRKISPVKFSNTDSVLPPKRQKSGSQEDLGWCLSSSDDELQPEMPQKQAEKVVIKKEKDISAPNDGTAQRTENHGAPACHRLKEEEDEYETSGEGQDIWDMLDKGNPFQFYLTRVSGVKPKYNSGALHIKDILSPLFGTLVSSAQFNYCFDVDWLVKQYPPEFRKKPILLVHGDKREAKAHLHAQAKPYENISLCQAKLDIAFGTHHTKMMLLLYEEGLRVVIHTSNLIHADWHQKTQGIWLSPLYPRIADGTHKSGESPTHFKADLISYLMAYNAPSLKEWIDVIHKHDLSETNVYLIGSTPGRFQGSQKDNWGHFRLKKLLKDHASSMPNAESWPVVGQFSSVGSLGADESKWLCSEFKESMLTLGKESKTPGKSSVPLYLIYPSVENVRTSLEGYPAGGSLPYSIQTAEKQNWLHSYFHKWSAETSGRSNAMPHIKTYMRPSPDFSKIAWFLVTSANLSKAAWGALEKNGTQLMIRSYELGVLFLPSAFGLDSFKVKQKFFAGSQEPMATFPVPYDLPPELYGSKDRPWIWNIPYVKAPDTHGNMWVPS
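AlphaScreen read-out: signal falls as enzyme removes the 3' tyrosine-FITC from a 5'-biotinylated DNA oligo (15 nM, 5 min, RT). Enzyme was E. coli-made recombinant Tdp1 at 1 nM, exposed to compound for 15 min beforehand; beads 10 ug/ml, 10 min.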
CtBP-E1A blk: blocks the CtBP interaction with E1A. AlphaScreen GST-E1A/His-CtBP binding, 1536-well; hits give low values. activity change, % (no concentration beside the values). hit rate 0.49% among 340,000; in the data active = activity change below about -65%; inconclusive = mostly about -30% to -63%
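Protein mix (5X: 125 nM each GST-E1A, His-CtBP) was incubated with pinned compound 2 h at 37 deg C in dark, in 50 mM Tris pH 8.0 buffer with 300 mM NaCl. Glutathione donor and nickel acceptor beads followed; AlphaScreen signal read after 1 h.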
Six1-Eya2 inh: blocks human Six1 binding to Eya2; Q15475+O00167; AlphaScreen GST-Six1/His-Eya2 binding, biochemical; hits give low values; activity change, % (no concentration beside the values); hit rate 0.56% among 360,000; AID 651725; in the data active = activity change below about -65%; inconclusive = mostly about -30% to -63%
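Compounds are tested against tagged Six1 and Eya2 proteins bridged by glutathione donor and nickel acceptor beads; after a one-hour incubation at 37 °C without light, AlphaScreen emission is recorded.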
TDP1 cell noCPT: qHTS for Inhibitors of human tyrosyl-DNA phosphodiesterase 1 (TDP1): qHTS in cells in absence of CPT; hit rate 15% among 420,000; DT40 Tdp1-/- hTDP1 cells, no CPT, ATP luminescence, 48 h; Potency, µM (doses to about 46.2 µM), inactives show at the highest dose activity change, negative = growth inhibition, hits mostly inhibitors; note: potency is the fitted concentration of half-maximal effect; nearly all actives have a fitted effect of over 55% in size
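Cells were dispensed at 400 per well, compounds added by pin tool, plates incubated ≥48 hr at 37 °C, then CellTiter-Glo added for 30 min at room temperature before luminescence reading. Line: DT40 Tdp1-/- complemented with hTDP1; camptothecin omitted.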
IL-1B inflam inh: inhibitors of inflammasome signaling (IL-1 beta secretion) | THP-1 LPS/ATP IL-1B secretion, AlphaLISA, 16 h; hits give low values | activity change, % at 57.5 µM | hit rate 4.7% among 360,000 | AID 743279; in the data active = activity change below about -50%; inconclusive = mostly about -30% to -49%
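Secreted IL-1B measured by AlphaLISA bead assay after 16 h compound exposure of THP-1 cells; compounds (final up to 57.5 uM) added 1 h before LPS (250 ng/mL) and ATP (1.25 mM) stimulation; lower signal means less secretion.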
DT40 TDP1 CPT: DT40-hTDP1 cell growth loss with CPT. chicken DT40 Tdp1-/-;hTDP1 cells + 20 nM CPT, ATP luminescence, 48 h. Potency, µM (titrated, usually from 46.2 µM), for the others: at the highest dose activity change, negative = growth inhibition, hits mostly inhibitors. hit rate 12% among 420,000. AID 686979; note: potency is the fitted concentration of half-maximal effect; nearly all actives have a fitted effect of over 55% in size
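Cell growth measured by CellTiter-Glo luminescence after a minimum 48 h, 37 C compound exposure with 20 nM CPT in Tdp1-knockout DT40 cells stably expressing hTDP1, seeded 400/well; qHTS titration format.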
* = called active by the depositor; ? = inconclusive; / = no result shown. Shown are actives, neighbours in structure and some others; about 18% of the full set was active somewhere. Unless noted, calls come from the whole dose curve; as a rule, active = well fitted curve in the direction sought with a large enough effect; inconclusive = small, poorly fitted or top-dose-only effect, or another doubt; inactive = no such curve, though single readings can be large; an effect the other way counts as inactive or inconclusive. % is set by controls: 0 for no effect and ±100 for the full control effect.

SMILES	TDP1 block	CtBP-E1A blk	Six1-Eya2 inh	TDP1 cell noCPT	IL-1B inflam inh	DT40 TDP1 CPT
CCCc1nc2ccc(Br)cn2c1Cc1ccccc1OC	/	0	-7	0.82µM*	2	1.5µM*
Cc1ccc(C)c2[nH]c(=O)c(CN(Cc3ccco3)C(=O)Nc3ccccc3)cc12	4%	-5	-5	?	-23	?
COC(=O)/C=C1/SC(=Nc2ccc(Cl)c(Cl)c2)NC1=O	0%	1	-4	-29%	-8	2%
O=C(N/N=C/c1ccc(O)c(O)c1O)/C(=C/c1ccc([N+](=O)[O-])cc1)NC(=O)c1ccccc1	12%	-94*	-90*	5.8µM*	20	4.6µM*
CS(=O)(=O)c1nc(S(=O)(=O)c2ccc(Cl)cc2)c(N2CCCCCC2)s1	4%	2	-1	25%	8	-18%
O=C1/C(=C\c2ccccn2)SC(=S)N1Nc1ncc(C(F)(F)F)cc1Cl	10%	-11	-9	-29%	-7	-27%
COc1ccccc1/C=C/C=N/n1c(C2CCCCC2)n[nH]c1=S	4%	-22	-17	16µM*	-3	?
Cc1nc2c(C(=O)NCc3ccco3)cnn2c(C)c1Cc1ccc(F)cc1Cl	-2%	5	0	?	0	11µM*
CC1=C(C(=O)N(C(C)C)C(C)C)CC(CC(=O)NCCCN(C)C)C(=O)N1Cc1ccc(C(C)(C)C)cc1 (stereo not given)	/	0	-6	?	-20	?
COc1ccc(C(=O)NCC(c2ccco2)N2CCc3ccccc3C2)c(OC)c1 (stereo not given)	/	-1	-11	8.2µM*	55	23µM*
CCOc1cc2[nH]c(=S)n(CCCN3CCOCC3)c(=O)c2cc1OCC	7%	-1	-2	?	8	?
Cc1ccccc1CN1C(=O)c2ccccc2Sc2ccc(C(=O)N3CCCC3)cc21	2%	/	/	16µM*	/	21µM*
C[C@H](CO)N1C[C@H](C)[C@@H](CN(C)Cc2ccc(Cl)c(Cl)c2)OCCCC[C@H](C)Oc2ccc(NC(=O)CCC(F)(F)F)cc2C1=O	/	-6	-11	15µM*	-18	23µM*
CCOC(=O)COc1c(OC)cc(Cl)cc1C1Nc2ccccc2C(=O)N1c1cccc(C)c1 (stereo not given)	2%	-9	1	26µM*	-11	?
COc1ccc(CCNC(=O)/C=C/c2ccc(OC)c(S(=O)(=O)N3CCOCC3)c2)cc1	1%	-9	-3	5.8µM*	12	?
O=C(NCc1ccccn1)c1cc(S(=O)(=O)N2CCCCCC2)ccc1Cl	2%	-16	-6	?	8	-13%
CC(C)(C)Nc1nc(Cl)nc(N(C#N)CN2C(=O)c3ccccc3S2(=O)=O)n1	0%	/	-8	?	-101*	?
CN(Cc1cnn(-c2ccccc2)c1)C(=O)c1cccc(S(=O)(=O)N(C)c2ccccc2)c1	/	-1	3	16µM*	-23	18µM*
CCc1cccc2c(C(=O)C(NCCCOC)c3ccccc3)c[nH]c12 (stereo not given)	9%	-1	7	?	-3	?
CC(C)c1ccc(NC(=O)c2cn(C3CCCCC3)c(=O)c3c2c2ccccc2n3C)cc1	0%	/	/	-24%	/	1%
CCC(=O)N1CCc2cc(Br)cc(S(=O)(=O)N3CCCCCC3)c21	0%	-5	-2	?	24	?
COc1cccc(N2CCN(c3ccc4nnc(CCC(=O)Nc5cc(C)ccn5)n4n3)CC2)c1	3%	-21	4	-13%	3	-26%
O=C(NCc1ccccc1)C1Cc2c(-c3cccc(F)c3)ccnc2O1 (stereo not given)	/	2	-5	0.92µM*	74	0.92µM*
CCOc1ccc(CNCCSc2nnnn2C)cc1OC	10%	/	/	3%	/	2%

Bioassay records: PubChem BioAssay, National Center for Advancing Translational Sciences (NCATS)
